Structures are written as SMILES. The campaign covered roughly 400,000 compounds. About 13,000 (3.2%) were called active. Roughly 18% stayed inconclusive and do not appear here. The call rests on the fitted dose curve; in most records, active means well fitted cell-killing curve with a large enough effect; inconclusive means small, poorly fitted or top-dose-only effect, or effect the other way; inactive means flat fitted curve, though single readings scatter. For the sample, actives were picked, then their nearest neighbours and some compounds at random.
On the % scale 0 is the no-effect control and ±100 the full control effect; potency means the concentration at half of the fitted maximal effect.

This experiment in a line: qHTS assay for MDR1-selective chemotherapeutics: Primary screen using the drug-selected MDR subline cells KB-V1. Further: nearly all actives have a fitted effect of over 60% in size. As to conditions: KB-V1 MDR cells viability, CellTiter-Glo, 72 h; series mostly up to 46.1 µM; activity change, negative = cytotoxicity: at the top concentration. The gist of the method:
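Cytotoxicity toward P-gp-expressing KB-V1 cells was determined as loss of CellTiter-Glo luminescence after 72 h at 37 degrees C. Compounds were tested in quantitative HTS format across a concentration range, with curves fitted to normalized data.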
On to `NC(=O)C1CCN(c2ncc(-c3ccc(Cl)cc3)s2)CC1`, for which the “activity change, negative = cytotoxicity” value is 13.3% (inactive).
On to `CC1(C(=O)NS(=O)(=O)c2ccc(Cl)cc2)CCN1C(=O)CC1CCCC1` (stereo not drawn), for which the “activity change, negative = cytotoxicity” value is 5.47% (inactive).
On the same count and under the same terms, the result for `O=C1CC2(CCN(C(=O)COc3ccc(F)cc3)CC2)Oc2ccccc21` reads -11.3% (inactive); that for `CCNC(=O)C1(C)CCCN(Cc2noc(-c3ccccc3OC)n2)C1` (stereo not drawn), -12.7% (inactive).
Same read-out and setting: the result for `CSc1ncc(Sc2ccccc2)c(C(=O)O)n1` reads 0% (inactive).
In the case of `CC(=O)Nc1ccc(NC(=O)c2cc3sccc3n2Cc2ccc(F)cc2)cc1`, the “activity change, negative = cytotoxicity” value is 0% (inactive).
As for `O=C(Cn1nnc(-c2ccc(CN3CCOCC3)cc2)n1)NC1CCCCC1`, the Potency was 23.1 µM (active).
For `O=C(CN1CCN(S(=O)(=O)c2ccc(Cl)s2)CC1)N1CCCCC1`, the “activity change, negative = cytotoxicity” value was 0% (inactive).
On to `CCCNC(=O)C1(C)CCN1C(=O)Cc1ccc(-c2ccccc2)cc1` (stereo not drawn), for which the “activity change, negative = cytotoxicity” value is -9.32% (inactive).
With `Cc1cccc(-n2c(=O)c3c(C)c(C)sc3n(CC(N)=O)c2=O)c1`, the “activity change, negative = cytotoxicity” value is 7.39% (inactive).
On to `O=S(=O)(c1ccccc1)N1CCc2ccccc21`, for which the “activity change, negative = cytotoxicity” value is -0.951% (inactive).
On the same count and under the same terms, the result for `COC(=O)[C@H]1C[C@H](OC(=O)NCc2ccccc2)[C@@]2(O)CN(S(=O)(=O)c3ccc(C)cc3)CC2[C@H]1C(=O)OC` (stereo partly drawn) reads 6.07% (inactive).
On the same count and under the same terms, the figure for `Cn1c(CCN2CCN(c3ccccn3)CC2)nc2cc(NS(=O)(=O)c3ccc(F)cc3)ccc21` is -19.1% (inactive); for `O=C(Nc1cccc(OCC(=O)N2CCOCC2)c1)C1CCCCC1` it is 14.1% (inactive); for `COc1ccc(C(=O)NC2CC(C)(C)NC(C)(C)C2)cc1OC` it is -11.1% (inactive).
Regarding `COc1ccc(CCNC(=O)c2cc(-c3ccc4c(c3)OCO4)on2)cc1OC`, the “activity change, negative = cytotoxicity” value is -20.7% (inactive).
Still for that read-out and setting: the figure for `COc1cc(CN2CCC(C(N)=O)CC2)ccc1OCc1ccccc1` is 4.51% (inactive).
As to `O=C1CCC(C(=O)OCC(=O)Nc2ccc(OC(F)F)cc2)=NN1`, the “activity change, negative = cytotoxicity” value was 27.2% (inactive).
Turning to `COc1ccc(S(=O)(=O)N/N=C\c2ccc(OC)c(COc3ccc(C)cc3[N+](=O)[O-])c2)cc1`, the “activity change, negative = cytotoxicity” value is -2.85% (inactive).
Consider `CCOc1ncccc1C(=O)Nc1ccc2c(c1)OCCO2`, for which the “activity change, negative = cytotoxicity” value was -3.64% (inactive).
For `Cc1ccc(Cc2c(-c3ccc(C)cc3)nc3c4ccccc4ccn23)cc1`, the “activity change, negative = cytotoxicity” value was 2.79% (inactive).
The same measure, in the same setting: the result for `O=C(Nc1ccc2c(c1)OCCO2)C(C1CC1)N1CCC(Cc2ccccc2)CC1` (stereo not drawn) reads 6.42% (inactive); that for `CC(=O)c1c(C)oc2ccc(NS(=O)(=O)c3ccc(C(=O)O)cc3)cc12`, 12.6% (inactive).
With `COc1ccc(-c2c(C#N)cnc(C)c2C)c(O)c1OC`, the “activity change, negative = cytotoxicity” value is 12% (inactive).
On to `CC1CCCCN1S(=O)(=O)c1ccc(F)c(C(=O)Nc2ccccc2C(F)(F)F)c1` (stereo not drawn), for which the “activity change, negative = cytotoxicity” value is -13.5% (inactive).
Turning to `CCc1oc(-c2ccc(OC)cc2)c(C(=O)OCCCCCO)c1C(C)OCCO` (stereo not drawn), the “activity change, negative = cytotoxicity” value was 2.82% (inactive).
As for `O=S(=O)(NCCc1csc(-c2ccccc2)n1)c1cccnc1`, the “activity change, negative = cytotoxicity” value was -8.15% (inactive).
Regarding `Cc1c(CN2CC[C@@H](N3CCN(c4ccccn4)CC3)[C@H](O)C2)[nH]c2ccc(F)cc12`, the “activity change, negative = cytotoxicity” value is 19.3% (inactive).
Turning to `COc1cccc(CNC(=O)CCC2CCCN(C(=O)c3cc(C)[nH]n3)C2)c1` (stereo not drawn), the “activity change, negative = cytotoxicity” value is 0% (inactive).
For the molecule `Cc1cccc(C(=O)OCC(=O)Nc2sc3c(c2C#N)CCC3)c1`, the “activity change, negative = cytotoxicity” value is -0.263% (inactive).
Regarding `Cc1cc(C(=O)OCC(=O)NCc2ccco2)c(C)n1-c1ccccc1`, the Potency was 2.59 µM (active).
In the case of `O=S(=O)(c1ccc(SCc2ccc(Br)cc2)nc1)N1CCOCC1`, the Potency is 13 µM (active).
As to `CC(C)n1ncc2c(C(=O)Nc3ccc(CC#N)cc3)cc(C3CC3)nc21`, the “activity change, negative = cytotoxicity” value was -15.1% (inactive).
Consider `COc1cc(C(=O)N2CCOC23CCN(Cc2ccccc2)CC3)cc(OC)c1OC`, for which the “activity change, negative = cytotoxicity” value was -15.3% (inactive).
Consider `Cc1ccccc1NC(=O)NNC(=O)OC(C)(C)C`, for which the “activity change, negative = cytotoxicity” value was 15.7% (inactive).
`CCn1c(SCC(=O)NCC2CCCO2)nc2ccccc21` (stereo not drawn): the “activity change, negative = cytotoxicity” value was 19.3% (inactive).
Regarding `Cc1ccc(C(O)P(=O)(OC(C)C)c2ccc(N(C)C)cc2)cc1` (stereo not drawn), the “activity change, negative = cytotoxicity” value was -1.44% (inactive).
On to `COc1ccc(C(=O)Oc2cc(/C=N/NS(=O)(=O)c3ccc(C)cc3)ccc2OC)cc1`, for which the Potency is 14.6 µM (active).
`Cc1ccc(C(=O)N/C(=C\c2cn(C)c3ccccc23)C(=O)N2CCN(C)CC2)cc1`: the “activity change, negative = cytotoxicity” value is 7.97% (inactive).
With `Cn1c(=O)c2c(nc(NCCc3ccccc3)n2Cc2ccccc2Br)n(C)c1=O`, the “activity change, negative = cytotoxicity” value was 8.3% (inactive).
Turning to `Cc1cccc(NC(=O)c2ccc([N+](=O)[O-])o2)c1`, the Potency is 18.4 µM (active).
`CC(C)Cc1nc(Nc2ccc(S(=O)(=O)N3CCCC3)cc2)c2nnn(Cc3ccccc3)c2n1`: the Potency is 20.6 µM (active).
Consider `O=C(CCc1ccc(S(=O)(=O)N2CCOCC2)cc1)Nc1ccc2ccccc2c1`, for which the Potency is 16.4 µM (active).
As for `O=C(C(=O)N1CCN(c2ccccc2)CC1)c1ccc2c(c1)OCO2`, the “activity change, negative = cytotoxicity” value is -14.5% (inactive).
With `CCCCN1C[C@H](c2ccc(Br)cc2)[C@@H](CC(=O)Nc2ccc(Br)cc2)C1=O`, the “activity change, negative = cytotoxicity” value is -4.39% (inactive).
In the case of `COc1ccccc1-c1cc2nc(NCc3cccc(Cl)c3)ccn2n1`, the “activity change, negative = cytotoxicity” value was 5.31% (inactive).
Still for that read-out and setting: the figure for `CC(C)(C)c1ccc(S(=O)(=O)NC(=O)C2(C)CCN2C(=O)CC2CC2)cc1` (stereo not drawn) is 3.48% (inactive).
Same read-out and setting: the figure for `CC(C)C[C@H]1CNC(=O)C(=O)N1C[C@H]1CCCN1C[C@H](Cc1ccc(O)cc1)N1C[C@H](CC(C)C)N(CC2CCCCCC2)C(=O)C1=O` is 2.62% (inactive).
In the case of `O=C(c1cccs1)C1C(c2ccc(Br)cc2)NC(=S)NC1(O)C(F)(F)F` (stereo not drawn), the Potency is 20.6 µM (active).
Take `CCCn1nc(C(=O)OCc2nc(N)nc(Nc3ccccc3C)n2)c2ccccc2c1=O`: the Potency is 20.6 µM (active).
For `O=C(/C=C/c1ccccc1)N/C(=C/c1ccccc1)C(=O)Nc1ccccc1O`, the Potency was 23.1 µM (active).
`CC1(C(=O)NS(=O)(=O)c2ccccc2)CCN1C(=O)C1CCCCC1` (stereo not drawn): the “activity change, negative = cytotoxicity” value is 3.98% (inactive).
Take `O=C(Nc1nc2ccc([N+](=O)[O-])cc2s1)c1ccc(S(=O)(=O)N2CCCc3ccccc32)cc1`: the Potency is 1.03 µM (active).
